In all, about 52,000 compounds went through this assay and about 4,300 (8.3%) were called active. The list comes from a sample in which actives are over-represented; it also holds similar structures and randomly drawn compounds. Values without a mark were called inactive. No stated cut-off is given here; in the data, active means survival mostly below about 52% (no sharp cut-off); inactive means mostly above about 56%.

The experiment deals with DeltatarO mutant. Kind of experiment: growth inhibition of S. aureus wild type versus tarO mutant, primary screen, teichoic acid synthesis inhibitors, RN4220, OD600 (AID 463173). The conditions noted are these: OD600, 18 h, active compounds read low, screened at 18.75 µg/mL (by protocol).
With `CCN(CC)S(=O)(=O)c1nnc(NC(=O)COc2cccc(C)c2)s1`, the survival is 94%.

On to `COc1ccccc1C(=O)NCC(c1ccc(N(C)C)cc1)N1CCc2ccccc21` (configuration not stated), for which the survival was 46% (active). To `CCOc1ccc(Nc2c(S(=O)(=O)c3ccc(Cl)cc3)cnc3ccc(OC)cc23)cc1` belongs 67%; to `CCSc1nc2c([nH]c3ccccc32)c(=O)n1-c1cccc(OC)c1`, 94%. As to `Cn1c(Nc2ccc(Cl)cc2)cc(=O)n(C)c1=O`, the survival is 93%.

On to `CN(C)c1cc2c(cc1NC(=O)c1ccc(F)cc1)n(C)c(=O)n2C`, for which the survival is 104%. Under `COc1ccc(CNS(=O)(=O)c2ccc3c(c2)C(C)(C)C(=O)N3C)cc1OC` stands 76%; under `Cc1ccc(CNC(=O)CCC(=O)N2Cc3ccccc3Oc3ncccc32)cc1`, 71%. Under `COc1ccc(CNC(=O)Cn2c(=O)cc(-c3ccccc3)c3c(C)nn(C)c32)cc1` stands 67%; under `Cc1ccc(-c2nc3ccccc3[nH]2)cc1NC(=O)COc1ccccc1[N+](=O)[O-]`, 60%; under `CC(C)C(=O)Nc1ccc2nc(SCC(=O)N3CCc4ccccc43)sc2c1`, 97%. To `Cc1oc(C)c2c(=O)cc(-c3ccc4c(c3)OCO4)cc(OC(=O)c3ccccc3Br)c12` belongs 106%; to `CCc1ccc(C2C(C(=O)Nc3ccccc3OC)=C(C)Nc3nc(SCc4ccccc4)nn32)cc1` (configuration not stated), 76%. In the case of `COc1ccc(-c2nc3cc(C(C)C)ccc3o2)cc1NC(=O)c1ccc(C)c(Cl)c1`, the survival was 21% (active). In the case of `COC(=O)c1ccccc1NC(=O)c1cc2nc(-c3ccc(OC)cc3)cc(C(F)(F)F)n2n1`, the survival was 36% (active). With `CC1CCC(N2CC(=O)N(C3CCCCC3)C(c3ccc(F)cc3)C2=O)CC1` (configuration not stated), the survival is 82%.

Turning to `COc1cc(C(=O)Nc2sc(C(=O)N3CCOCC3)c(C)c2C#N)cc(OC)c1OC`, the survival is 84%. Turning to `Cn1nc(CC(=O)Nc2ccc(N3CCN(C(=O)OC(C)(C)C)CC3)cc2)c2ccccc2c1=O`, the survival is 84%. For the molecule `CCN(CC)C(=O)c1sc2c(c1C)c(=O)n(CCc1ccccc1)c(=O)n2Cc1cccc(Cl)c1`, the survival was 102%. To `CCN(C(=O)c1cccn(Cc2cccc(Cl)c2)c1=O)c1ccccc1` belongs 80%; to `Cc1ccc(C)c(S(=O)(=O)c2cn(C)c3cc(N4CCCCC4C)c(F)cc3c2=O)c1` (configuration not stated), 86%; to `O=C1CCC(=O)N1c1ccccc1`, 98%. To `CC(NC(=O)c1ccc2c(c1)CCN2S(=O)(=O)c1ccc(Cl)cc1)c1ccccc1` (configuration not stated) belongs 67%; to `COc1ccc(/C=C(\C#N)C(=O)NCc2ccco2)cc1C`, 80%.

`CC(C)CCNC(=O)c1cn(C)c2ccc(S(=O)(=O)N3CCCC3)cc2c1=O`: the survival was 138%. Turning to `COc1ccc2oc(=O)c(C(=O)NCc3cccnc3)cc2c1`, the survival is 83%.

Regarding `COc1cccc(-c2nc3c(C#N)c[nH]n3c2NC2CCCC2)c1OC`, the survival is 64% (active).

Consider `COc1ccc(CCN2C(=O)c3[nH]nc(-c4ccccc4O)c3C2c2cccc(OC)c2)cc1` (configuration not stated), for which the survival was 66%. To `CC(C)Oc1ccc(C(=O)N(Cc2ccco2)Cc2cccs2)cc1` belongs 36% (active); to `CCc1ccc(NC(=O)CN2C(=O)c3ccccc3Sc3ccc(C(=O)N4CCCC4)cc32)cc1`, 86%; to `CCOc1ccc(NC(=O)CSc2nnnn2C2CCCC2)cc1`, 68%. As to `Cc1ccc(C(=O)NCc2ccccc2)cc1NC(=O)c1nsc2ccccc12`, the survival is 84%. Under `Cc1cccc(CC(=O)NC2CC(=O)N(c3ccccc3)C2)c1` (configuration not stated) stands -5% (active); under `CCN(CC)S(=O)(=O)c1ccc2c(c1)c(=O)c(C(=O)NCc1ccccc1Cl)cn2C`, 61%; under `CCc1c(C)nc2nncn2c1NCc1ccccc1`, 85%. To `CCc1ccc(NC(=O)CSc2ncc(S(=O)(=O)c3cc(C)ccc3C)c(=O)[nH]2)cc1` belongs 59%; to `CC(C)Oc1ccc(CNC(=O)c2sc3ncccc3c2-n2cccc2)cc1`, 46% (active); to `Cc1ccc(-n2ncc(C(=O)Nc3ccc4c(c3)OCO4)c2C2CCN(C(=O)OC(C)(C)C)CC2)cc1`, 79%. In the case of `CCc1ccccc1NC(=O)c1nn(-c2ccc(C)cc2)c(=O)c2c1c1ccccc1n2C`, the survival is 140%. To `O=S(=O)(c1ccc(Cl)cc1)c1nc(-c2cccs2)oc1N1CCCCC1` belongs 45% (active); to `Cc1ccc(-n2c(=O)c3c4c(sc3n(CC(=O)Nc3cccc(Cl)c3)c2=O)CCCCC4)cc1C`, 105% (active); to `CCc1ccc2ncc(C(=O)c3ccc(C)c(C)c3)c(N3CCC(C(N)=O)CC3)c2c1`, 86%. Under `CCOc1ccc(S(=O)(=O)Nc2ccc3oc4c(c3c2)CC(C)CC4)cc1` (configuration not stated) stands 44%; under `Cc1ccc(-n2nc(C)c3c(C)c(CCC(=O)NCc4ccc(Cl)cc4)c(C)nc32)cc1`, 89%; under `Cc1ccc2nc(N3CCN(c4cccc(C)c4C)CC3)c3nncn3c2c1`, 39% (active).

Regarding `CN(c1ccc(Cl)cc1)S(=O)(=O)c1nnc(NC(=O)c2ccco2)s1`, the survival was 62%.

As to `Cc1ccc(OCCSc2nnc(-c3cccs3)o2)cc1`, the survival was 53%. To `O=C(NCCc1ccccc1)c1ccc(CS(=O)Cc2ccc(Cl)cc2)o1` (configuration not stated) belongs 74%; to `COc1ccc(-c2noc(CN(C(=O)c3ccccc3Cl)C(C)C)n2)cc1`, 62%.

Regarding `Cc1cccc(C(=O)Nc2ccc3oc(-c4cccc5c(Br)cccc45)nc3c2)c1`, the survival is 67%. Under `CCOC(=O)c1c(NC(=O)/C=C/c2ccc(OCC)cc2)sc2c1CCC2` stands 145%. To `COC(=O)c1ccc(Cn2c(SCc3cccc(C)c3)nc3ccncc32)cc1` belongs 83%; to `C/C(=N\NC(=O)CNc1ccccc1)c1ccccc1`, 85%; to `CCOc1ccc(NCc2n[nH]c(=S)n2-c2ccc(C)cc2)cc1`, 90%. To `CCC(=O)Oc1c(Sc2ccc(Cl)cc2)c(C)nn1C(C)(C)C` belongs 78%; to `O=C(COc1ccc(F)cc1)Nc1ccc2nc(SCCOc3ccccc3)sc2c1`, 87%.

In the case of `Cc1ccn2c(Nc3c(C)cccc3C)c(-c3ccc(Cl)s3)nc2c1`, the survival is 37% (active). Under `COc1cccc(-n2c(=O)c3c(C)c(C(=O)N(C)C)sc3n(Cc3ccc(F)cc3Cl)c2=O)c1` stands 92%; under `COc1cccc(CNC(=O)Cn2cc3c(n2)-c2c(oc(C(=O)N4CCCC4)c2C)CC3)c1`, 76%; under `Cc1ccc(CSCCNC(=O)C2CCN(S(=O)(=O)Cc3ccccc3)CC2)cc1`, 99%. Under `Cc1ccccc1NC(=O)c1ccc2[nH]c(C)c(C)c2c1` stands 123%. Under `Cc1cccc(OCC(=O)Nc2ccc(NC(=O)c3ccco3)cc2)c1` stands 83%; under `COc1ccccc1-c1cc(C(F)(F)F)nc(S(=O)(=O)CCCC(=O)Nc2ccc(F)c(Cl)c2)n1`, 87%; under `COc1ccccc1CNC(=O)c1ccc2c(c1)sc1nc(-c3ccc(F)cc3)cn12`, 63%. Take `CC(C)c1ccc(NS(=O)(=O)c2ccc3[nH]cc(C(=O)NCCc4ccccc4)c(=O)c3c2)cc1`: the survival was 73%. Turning to `CC(C)Cn1c(=O)c2ccccc2n2c(CCC(=O)NC(C)c3ccccc3)nnc12` (configuration not stated), the survival is 87%. Under `Cc1cccc(CSc2nc(=O)c3c(n2C)NC(=O)CC3c2cccc(O)c2)c1` (configuration not stated) stands 46%. Under `CSc1ncc(C(=O)NCc2ccccc2)c(-c2ccccc2)n1` stands 37% (active).

For `Cc1cccc(NC(=O)c2cc3c(=O)n(Cc4cccnc4)ccc3nc2C)c1`, the survival is 0% (active). With `COc1cc(C)ccc1OCCSc1nc2ccc(NC(=O)c3ccccc3F)cc2s1`, the survival is 99%. In the case of `CCc1ccc(OCC(=O)Nc2ccc(S(=O)(=O)Nc3onc(C)c3C)cc2)cc1`, the survival was 73%. To `Cc1cccc(CNC(=O)Cn2ccc3cc(S(=O)(=O)N4CCCC4)ccc32)c1` belongs 73%; to `Cc1ccc(C(C)C)cc1S(=O)(=O)Nc1ccccn1`, 101%.

As to `CCOC(=O)N1CCC(NC(=O)c2cnn(-c3cccc(Cl)c3C)c2C2CCN(C(=O)OC(C)(C)C)CC2)CC1`, the survival is 20% (active). To `Cc1ccccc1Cc1c(C)nc2nc(SCC(=O)NC(C)c3ccccc3)nn2c1C` (configuration not stated) belongs 57% (active). To `Cc1ccc(Cl)cc1-n1ncc2c(Nc3cccc(C)c3C)ncnc21` belongs 82%; to `COc1ccc(CC(=O)Nc2sc3c(c2C(=O)Nc2cccc(Cl)c2)CCCCC3)cc1`, 59%. Regarding `CC(C)CCN(Cc1ccco1)C(=O)c1cc2c(Cl)nc3ccccc3c2s1`, the survival is 68%.

Take `CCOC(=O)c1scc(-c2ccc(C)cc2)c1S(=O)(=O)Nc1cc(OC)ccc1OC`: the survival was 92%.

Turning to `Cc1ccccc1S(=O)Cc1ccc(C(=O)NCc2ccccc2Cl)o1` (configuration not stated), the survival is 73%. To `O=C(O)c1ccccc1SC1CC(=O)N(c2ccc(N3CCCCC3)cc2)C1=O` (configuration not stated) belongs 90%; to `Cc1ccc(-c2nc(S(=O)(=O)c3ccc(C)cc3)c(N3CCCCC3)o2)cc1`, 0% (active); to `COc1ccc(C2CC(=O)N(Cc3ccc(F)cc3)c3ccccc3S2)cc1OC` (configuration not stated), 100%. Turning to `CCc1ccc(S(=O)(=O)c2nnn3c2nc(N2CCC(C(N)=O)CC2)c2cc(Cl)ccc23)cc1`, the survival was 69%. To `COc1ccc(OCC(=O)NC(Cc2c[nH]c3ccccc23)C(=O)O)cc1` (configuration not stated) belongs 60%.

With `CCN(CC)CCn1c2c(c(SCC(=O)Nc3cccc(C(F)(F)F)c3)nc1=O)CCC2`, the survival is 74%.

Regarding `Clc1ccccc1Cn1cccc1C1=NC(Cc2ccccc2)CO1` (configuration not stated), the survival is 40% (active). To `CCOC(=O)c1c(C)oc2ncnc(N3CCN(c4ccccc4)CC3)c12` belongs 89%; to `O=C1COc2ccccc2N1Cc1c(F)cccc1Cl`, 79%; to `COc1cccc(-c2cc(C(=O)Nc3cccnc3Cl)no2)c1`, 61%. Under `CCOC(=O)c1cccc(NC(=O)NCc2ccc3c(c2)CCN3C(=O)c2ccccc2)c1` stands 116%; under `CC(C)NC(=O)CN1CCN(c2ccc(F)cc2)CC1`, 87%. To `COc1ccc(CCNC(=O)CSc2nc3nc(C)c(Cc4ccc(C)cc4)c(C)n3n2)cc1OC` belongs 55%; to `COc1cccc(CNC(=O)CN2C(=O)COc3ccc(S(=O)(=O)Nc4ccccc4)cc32)c1`, 77%.

On to `Cc1cccc(-c2noc(CN(C3CCCCC3)S(=O)(=O)c3ccc(F)cc3)n2)c1`, for which the survival was 71%.

As to `CCOC(=O)c1c(C)[nH]c(C)c1S(=O)(=O)N(C)CC(=O)Nc1cc(Cl)ccc1OC`, the survival was 117%.

Regarding `Cc1ccc(-c2cc(C(=O)NCc3cnn(C)c3C)c3ccccc3n2)cc1C`, the survival was 49% (active).

The record behind these values is PubChem BioAssay AID463173 (ICCB-Longwood Screening Facility, Harvard Medical School, 2010).
